Screening results as filed in PubChem BioAssay.
Glioma ERSR ind = qHTS for Inducers of the Endoplasmic Reticulum Stress Response (ERSR) in Human Glioma: qHTS; U87-MG GRP78 promoter luciferase reporter, 16 h; Potency, µM, inactives show at the top dose activation, hits mostly activators; 0.02% of 420,000 active; AID 602332, 2012; note: series mostly up to about 76 µM; % of control where 0% means no effect; nearly all actives have a fitted effect of over 35% in size
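ERSR induction read as luciferase luminescence (Bright-Glo, 10 min at room temperature) in stably transfected human U87-MG glioma cells exposed to compounds for 16 h, using GRP78 as sensor.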
12-LOX inh = Primary qHTS assay for inhibitors of human arachidonate 12S-lipoxygenase (ALOX12): Round 2; Potency, µM (titrated, usually from 108 µM), without a hit: at the top dose activity change, negative = inhibition, hits mostly inhibitors; purified 12hLO, xylenol orange hydroperoxide absorbance; 1.1% of 580,000 active; AID 1671190, 2021; note: % is set by controls: 0 for no effect and ±100 for the full control effect
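Hydroperoxide product was detected by ferrous iron/xylenol orange as the 573 to 405 nm absorbance ratio. Arachidonic acid at 40 uM (final) was turned over for 30 min at room temperature by 150 nM human 12hLO, pH 7.0 Hepes buffer, after 15 min compound preincubation.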
TrxR1 inh = qHTS Assay for Inhibitors of Mammalian Selenoprotein Thioredoxin Reductase 1 (TrxR1): qHTS. Thioredoxin reductase 1, cytoplasmic (Rattus norvegicus), O89049. recombinant rTrxR1, NADPH fluorescence consumption, selenite substrate. Potency, µM (doses to about 114 µM), without a hit: top-dose activity change, negative = inhibition, actives largely listed as inhibitors. 1% of 390,000 active; note: % is set by controls: 0 for no effect and ±100 for the full control effect; nearly all actives have a fitted effect of over 65% in size
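Rat TrxR1 (90 nM in the dispensed reagent) was pre-reduced with 400 uM NADPH for 5 min at room temperature, then incubated with compound for 15 min. After 400 uM selenite was added, NADPH fluorescence (Ex 340/Em 450 nm) was followed for 8 min.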
Anesthetic bind = qHTS Assay for Identification of Novel General Anesthetics. apoferritin/1-aminoanthracene competitive binding, fluorescence. Potency, µM (series often up to 77.5 µM), inactives show at the top dose activity change, negative = displacement, usual class: inhibitors. 0.074% of 350,000 active. AID 485281, 2010; note: % is set by controls: 0 for no effect and ±100 for the full control effect; nearly all actives have a fitted effect of over 20% in size
Target sequence (P02791 2-175 limits assumed): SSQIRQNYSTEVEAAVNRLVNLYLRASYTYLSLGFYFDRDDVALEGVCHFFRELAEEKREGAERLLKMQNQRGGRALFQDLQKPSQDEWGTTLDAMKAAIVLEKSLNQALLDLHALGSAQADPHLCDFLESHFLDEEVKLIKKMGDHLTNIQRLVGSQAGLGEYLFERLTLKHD
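Horse-spleen apoferritin (10 uM) in 50% saturated 1-aminoanthracene in PBS was incubated 10 min at room temperature with compound. Fluorescence (ex 380, em 535 nm) was normalized to free and bound 1-AMA, with concentration-response fitted by a four-parameter Hill equation.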
TrxR1 substrate = qHTS Assay for Substrates of Mammalian Selenoprotein Thioredoxin Reductase 1 (TrxR1): qHTS. Thioredoxin reductase 1, cytoplasmic (Rattus norvegicus), O89049. Potency, µM (highest dose often 114 µM), inactives show at the top dose activity change, negative = substrate turnover. purified TrxR1 substrate turnover, NADPH consumption readout. AID 588456, 2011. 0.01% of 390,000 active; note: % is set by controls: 0 for no effect and ±100 for the full control effect; nearly all actives have a fitted effect of over 50% in size
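Rat TrxR1, dispensed at 90 nM, was prereduced with 400 uM NADPH (final) for 5 min at ~22 deg C, then incubated with compound 15 min before 400 uM selenite. A first-read NADPH fluorescence drop versus no-compound background flagged substrates.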
IDH1 R132H inh = qHTS for Inhibitors of mutant isocitrate dehydrogenase 1 (IDH1): qHTS. Isocitrate dehydrogenase [NADP] cytoplasmic (Homo sapiens), O75874. IDH1-R132H enzyme, NADPH consumption, diaphorase/resazurin fluorescence. Potency, µM (top dose mostly 76.6 µM), without a hit: top-dose activity change, negative = inhibition, usual class: inhibitors. 0.093% of 390,000 active; note: % is set by controls: 0 for no effect and ±100 for the full control effect; nearly all actives have a fitted effect of over 65% in size
Target sequence (O75874 whole entry R132H, stated change not applied): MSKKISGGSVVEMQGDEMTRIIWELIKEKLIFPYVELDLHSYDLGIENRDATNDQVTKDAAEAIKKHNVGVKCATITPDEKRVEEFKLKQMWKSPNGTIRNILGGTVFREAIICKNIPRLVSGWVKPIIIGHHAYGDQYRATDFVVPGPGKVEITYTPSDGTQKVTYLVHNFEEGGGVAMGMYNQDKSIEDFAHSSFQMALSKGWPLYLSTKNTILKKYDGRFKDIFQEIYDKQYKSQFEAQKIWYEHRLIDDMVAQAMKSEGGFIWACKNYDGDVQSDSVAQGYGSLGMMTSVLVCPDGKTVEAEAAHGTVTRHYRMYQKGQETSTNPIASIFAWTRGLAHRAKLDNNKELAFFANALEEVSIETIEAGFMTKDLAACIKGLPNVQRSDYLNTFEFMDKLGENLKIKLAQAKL
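IDH1-R132H (0.5 ug/mL) preincubated 30 min with compound, then NADPH (0.016 mM) and alpha-KG (2 mM) added; 80 min at RT, pH 7.5. Remaining NADPH coupled via diaphorase/resazurin to fluorescence (540/590 nm); concentration-response curves normalized to no-enzyme control.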
The depositor's hits bear a star; ? = inconclusive; nt = no result given; [ ] = dose if it differs, or a comment. Only some compounds are listed: those with a hit (about 1.7% of all), similar ones and a draw of the others. Calls come from the whole dose curve; as a rule, active = well fitted curve in the direction sought with a large enough effect; inconclusive = small, poorly fitted or top-dose-only effect, or another doubt; inactive = no such curve, though single readings can be large; an effect the other way counts as inactive or inconclusive. Potency is the fitted concentration of half-maximal effect.

SMILES | Glioma ERSR ind | 12-LOX inh | TrxR1 inh | Anesthetic bind | TrxR1 substrate | IDH1 R132H inh
O=C(CCS(=O)(=O)c1ccccc1)N1CCN(c2ccc(F)cc2)CC1 | ? | -5% | 38% | -3% | 15% | 14%
COc1cc(Nc2ccc(S(N)(=O)=O)cc2)c([N+](=O)[O-])nc1[N+](=O)[O-] | 2% | 0% | 3.2µM* | -14% | -11% | 17%
CC(=O)Nc1ccc(S(=O)(=O)Nc2nc3ccccc3nc2Nc2cccc(C)c2)cc1 | nt | -5% | nt | nt | nt | nt
Cc1n[nH]c(C)c1C(N)C(=O)N1CCCCCCC1 (centres undefined) | nt | 11% | nt | nt | nt | nt
Cc1nc(NC2CCCC2)sc1C(=O)NCCC(C)C | nt | 20µM* | nt | nt | nt | nt
CC(C)CCNc1nc(-c2ccc3[nH]c(=O)[nH]c3c2)cs1 | nt | 45µM* | nt | nt | nt | nt
COc1ccc(CC(=O)Nc2ccc3ncnc(N4CCCC4)c3c2)cc1Cl | nt | 11% | nt | nt | nt | nt
O=CNc1cc(-c2cccc(O)c2)cn2c(-c3ccc(F)cc3)cnc12 | 0% | 45µM* | nt | nt | nt | nt
Cc1ccc(NC(=O)COC(=O)/C=C/c2ccc(Br)o2)cc1S(=O)(=O)N(C)C | 0% | -15% | 50µM* | ? | -2% | 16%
O=C(CSc1ncnc2sc3c(c12)CCC3)Nc1cccc(F)c1 | nt | 11% | nt | nt | nt | nt
COC(=O)C1=C(C)N(C)C(=O)/C1=C\c1ccco1 | 8% | -3% | 25µM* | -14% | -6% | -5%
O=C(Cc1cccc(C(F)(F)F)c1)N1CCN(c2nnc3ccc(Cl)cn23)CC1 | nt | 42% | nt | nt | nt | nt
Cc1cc(C(=O)N/N=C/c2ccc(N(C)C)o2)cs1 | 5% | 241% | 14µM* | -15% | 2% | -5%
CC1Cc2ccccc2N1C(=O)CSC1=NCCS1 (centres undefined) | 1% | 6% | 7% | ? | -5% | 6%
NNC(=O)Nc1cccc(C(F)(F)F)c1 | -1% | 1% | 25% | ? | 6% | 0%
COc1cc2ncnc(N3CCN(c4ccc(F)cc4)CC3)c2cc1OC | nt | -11% | nt | nt | nt | nt
CC(=O)N1c2ccc(S(=O)(=O)N3CCCCCC3)cc2CC1C(=O)NCc1ccccc1F (centres undefined) | -2% | ? | 17%[57.1 µM] | 61% | 0%[57.1 µM] | -9%
CCCn1ccc2sc(C)c(C(=O)N3CCN(C(C)C)CC3)c2c1=O | nt | 25% | nt | nt | nt | nt
NC(=O)COc1c(Cl)cc(Cl)cc1Br | nt | 10% | nt | nt | nt | nt
CC(C)Cn1c(C23CC4CC(CC(C4)C2)C3)n[nH]c1=S | -5% | 28µM* | -12% | ? | -1% | 1%
COc1ccc(CN2C(=O)c3cccnc3C2Nc2cc(Cl)ccc2OC)cc1 (centres undefined) | 7% | 13µM* | 2% | 2% | -10% | -21%
C=CCn1cc(CN(Cc2ccco2)Cc2cccs2)c(C)n1 | nt | 13µM* | nt | nt | nt | nt
CC(=O)c1coc2c1cc(O)c1ccccc12 | 12% | 14% | 9% | -15% | 5% | 2%
COc1ccccc1NC(=O)/C=C\c1ccco1 | 5% | ? | 3.5µM* | 2% | -4% | -6%
Cc1ccc(OC2(C(=O)NC(C)c3nn[nH]n3)CCNCC2)cc1 (centres undefined) | nt | -7% | nt | nt | nt | nt
SMILES | Glioma ERSR ind | 12-LOX inh | TrxR1 inh | Anesthetic bind | TrxR1 substrate | IDH1 R132H inh
CCc1ccc(NC(=O)c2ccccc2NCC(=O)N2CC(=O)Nc3ccccc32)cc1 | nt | 2% | nt | nt | nt | nt
Cc1ccc(NC(=O)CSc2nc3cc([N+](=O)[O-])ccc3o2)cc1C | nt | 40µM* | nt | nt | nt | nt
O=C(CCl)Nc1nc(-c2ccco2)c(-c2ccco2)s1 | ? | ? | 13µM* | -4% | -2% | ?
c1ccc(-c2nc(NCc3ccco3)c3oc4ccccc4c3n2)cc1 | 0% | 7.1µM* | 6% | -11% | 5% | 1%
NC(=S)Cc1nc(-c2ccc(Cl)cc2)cs1 | 0% | 35µM* | -24% | -9% | -1% | 0%
COc1ccc(C(=O)N2CCC3(CC2)OCC(C(=O)NC(C)C)N3C(=O)c2ccccc2)cc1OC (centres undefined) | nt | 10% | nt | nt | nt | nt
N#Cc1cccc(NC(=O)Cn2nc3c(N4CCCCC4)nc4ccccc4n3c2=O)c1 | nt | 2% | nt | nt | nt | nt
Cc1cccc(NC(=O)N2CCC(CCN)CC2)c1 | nt | 45% | nt | nt | nt | nt
COc1ccc(C(=O)NCc2nnc(SCC(=O)NC3CCCCC3)n2C)cc1 | 13% | 40µM* | 26%[57.1 µM] | -10% | 12%[0.0914 µM] | 8%
CCC(=O)N1CCC(Cc2noc(-c3ccccc3)n2)C1 (centres undefined) | nt | 32% | nt | nt | nt | nt
COc1ccc(/C=C/C(=O)NCC2COc3ccccc3O2)cc1OC (centres undefined) | 0% | 3% | 8%[57.1 µM] | ? | 2%[57.1 µM] | 3%
COC(=O)C1=C(C)NC(=O)CC1c1ccc(Cl)cc1Cl (centres undefined) | nt | -14% | nt | nt | nt | nt
Oc1ccc(/C=N/N2CCN(C3c4ccccc4-c4ccccc43)CC2)cc1O | -1% | 18µM* | 15% | -17% | 3% | -2%
O=C(NCc1nc(-c2cnccn2)n[nH]1)[C@H]1CNC[C@H](C(=O)N2CCOCC2)C1 | nt | 57% | nt | nt | nt | nt
CCOc1ccccc1-n1c(CN2CCN(C(=O)c3ccco3)CC2)nc2ccccc2c1=O | -11% | 5% | 20µM* | -13% | 10% | 7%
Cc1cccc(CN2CCN(C(=O)c3cccc4ccccc34)CC2)c1 | -3% | ? | 8%[57.1 µM] | -6% | -3%[57.1 µM] | 3%
COc1ccc(C(=O)NC(=S)NCCc2ccccc2)cc1 | 1% | 16µM* | ? | -3% | 7% | -17%
CC(CCc1ccccc1)N1CCN(Cc2ccccc2)CC1 (centres undefined) | -3% | 5.6µM* | 18% | -2% | 5%[0.0914 µM] | 3%
O=c1c2ccccc2sc2nc(C3CCCCC3)n(Cc3ccco3)c(=O)c12 | -3% | ? | -4% | -3% | 3% | -3%
